Measured values reported in PubChem BioAssay AID1159580 (chemical genetic matrix, 2015).
Out of some 5,500 compounds screened, about 2,000 (36%) were called active. Not shown: some 18% with an inconclusive outcome. Cut-off read from the data, not from the text of the source: active = normalized growth mostly below about 0.91 (no sharp cut-off); inconclusive = no clear call, values can overlap the other calls; inactive = mostly above about 0.92. This is one part of the list.

Experiment: chemical genetic growth profiling, strain panel (AID 1159580);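 note: tested at 20 µM; growth read once vehicle control cultures reached saturation at 30 °C; 1 = growth at the plate median or of vehicle wells; lower values mean less growth of the strain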
Conditions: growth OD

Measured: normalized growth

C=CCC1(C(C)CCC)C(=O)N=C(S)NC1=O (configuration not stated)
inactive: S. cerevisiae deletion strains, locus YJR075W, strain HOC1, stronger effect = lower value 1.04 | S. cerevisiae deletion strains, locus YKL009W, strain mrt4, stronger effect = lower value 0.963 | S. cerevisiae deletion strains, locus YKL068W, stronger effect = lower value 0.969 | S. cerevisiae deletion strains, locus YKL085W, strain MDH1 (second series), stronger effect = lower value 0.983 | S. cerevisiae deletion strains, locus YKL085W, strain MDH1, stronger effect = lower value 0.983 | S. cerevisiae deletion strains, locus YKL160W, strain elf1, stronger effect = lower value 0.972 | S. cerevisiae deletion strains, locus YKL190W, strain CNB1, stronger effect = lower value 0.992 | S. cerevisiae deletion strains, locus YKR001C, strain vps1, stronger effect = lower value 0.993 | S. cerevisiae deletion strains, locus YKR026C, strain gcn3, stronger effect = lower value 0.925 | S. cerevisiae deletion strains, locus YKR091W, strain srl3, stronger effect = lower value 0.978 | S. cerevisiae deletion strains, locus YLL001W, strain dnm1, stronger effect = lower value 0.942 | S. cerevisiae deletion strains, locus YLL026W, stronger effect = lower value 0.994 | S. cerevisiae deletion strains, locus YLL041C, strain sdh2, stronger effect = lower value 0.974 | S. cerevisiae deletion strains, locus YLR027C, strain aat2, stronger effect = lower value 0.979 | S. cerevisiae deletion strains, locus YLR039C, strain RIC1, stronger effect = lower value 0.891 | S. cerevisiae deletion strains, locus YLR058C, strain SHM2, stronger effect = lower value 0.988 | S. cerevisiae deletion strains, locus YLR102C, strain apc9, stronger effect = lower value 0.966 | S. cerevisiae deletion strains, locus YLR113W, strain HOG1, stronger effect = lower value 0.977 | S. cerevisiae deletion strains, locus YLR221C, strain rsa3, stronger effect = lower value 1 | S. cerevisiae deletion strains, locus YLR258W, strain gsy2, stronger effect = lower value 0.967 | S. cerevisiae deletion strains, locus YLR262C, strain YPT6 (second series), stronger effect = lower value 0.905 | S. cerevisiae deletion strains, locus YLR262C, strain YPT6, stronger effect = lower value 0.853 | S. cerevisiae deletion strains, locus YLR268W, strain sec22, stronger effect = lower value 0.992 | S. cerevisiae deletion strains, locus YLR320W, strain mms22, stronger effect = lower value 1.01 | S. cerevisiae deletion strains, locus YLR330W, strain CHS5, stronger effect = lower value 0.979 | S. cerevisiae deletion strains, locus YLR342W, strain FKS1 (second series), stronger effect = lower value 0.916 | S. cerevisiae deletion strains, locus YLR342W, strain FKS1, stronger effect = lower value 0.978 | S. cerevisiae deletion strains, locus YLR357W, strain rsc2, stronger effect = lower value 0.978 | S. cerevisiae deletion strains, locus YLR370C, strain arc18, stronger effect = lower value 0.99 | S. cerevisiae deletion strains, locus YLR371W, strain rom2, stronger effect = lower value 0.957 | S. cerevisiae deletion strains, locus YLR384C, strain iki3, stronger effect = lower value 0.944 | S. cerevisiae deletion strains, locus YLR418C, strain cdc73, stronger effect = lower value 1.04 | S. cerevisiae deletion strains, locus YML016C, strain PPZ1, stronger effect = lower value 0.994 | S. cerevisiae deletion strains, locus YML032C, strain rad52, stronger effect = lower value 0.957 | S. cerevisiae deletion strains, locus YML120C, strain ndi1, stronger effect = lower value 0.988 | S. cerevisiae deletion strains, locus YML124C, strain tub3, stronger effect = lower value 0.981 | S. cerevisiae deletion strains, locus YMR058W, strain fet3, stronger effect = lower value 0.977 | S. cerevisiae deletion strains, locus YMR078C, strain ctf18, stronger effect = lower value 0.972 | S. cerevisiae deletion strains, locus YMR125W, strain sto1, stronger effect = lower value 0.923 | S. cerevisiae deletion strains, locus YMR129W, stronger effect = lower value 0.978 | S. cerevisiae deletion strains, locus YMR205C, strain PFK2, stronger effect = lower value 0.965 | S. cerevisiae deletion strains, locus YMR223W, strain ubp8, stronger effect = lower value 0.979 | S. cerevisiae deletion strains, locus YMR231W, strain pep5, stronger effect = lower value 0.963 | S. cerevisiae deletion strains, locus YMR263W, strain SAP30, stronger effect = lower value 1.01 | S. cerevisiae deletion strains, locus YMR307W, strain GAS1, stronger effect = lower value 1.02 | S. cerevisiae deletion strains, locus YNL067W, strain RPL9B, stronger effect = lower value 1.02 | S. cerevisiae deletion strains, locus YNL071W, strain lat1, stronger effect = lower value 1 | S. cerevisiae deletion strains, locus YNL128W, strain TEP1, stronger effect = lower value 1.01 | S. cerevisiae deletion strains, locus YNL153C, strain GIM3, stronger effect = lower value 1.03 | S. cerevisiae deletion strains, locus YNL183C, strain NPR1, stronger effect = lower value 0.929 | S. cerevisiae deletion strains, locus YNL209W, strain ssb2, stronger effect = lower value 0.976 | S. cerevisiae deletion strains, locus YNL233W, strain BNI4, stronger effect = lower value 1.03 | S. cerevisiae deletion strains, locus YNL248C, strain rpa49, stronger effect = lower value 0.914 | S. cerevisiae deletion strains, locus YNL250W, strain rad50, stronger effect = lower value 0.963 | S. cerevisiae deletion strains, locus YNL271C, strain bni1, stronger effect = lower value 0.98 | S. cerevisiae deletion strains, locus YNL298W, strain CLA4, stronger effect = lower value 0.978 | S. cerevisiae deletion strains, locus YNL307C, strain MCK1, stronger effect = lower value 0.961 | S. cerevisiae deletion strains, locus YNL322C, strain KRE1 (second series), stronger effect = lower value 0.969 | S. cerevisiae deletion strains, locus YNL322C, strain KRE1, stronger effect = lower value 0.989 | S. cerevisiae deletion strains, locus YNR049C, strain mso1, stronger effect = lower value 0.97 | S. cerevisiae deletion strains, locus YNR052C, strain pop2, stronger effect = lower value 0.995 | S. cerevisiae deletion strains, locus YOL006C, strain TOP1, stronger effect = lower value 1.06 | S. cerevisiae deletion strains, locus YOL012C, strain htz1 1.08 | S. cerevisiae deletion strains, locus YOL147C, strain pex11, stronger effect = lower value 0.99 | S. cerevisiae deletion strains, locus YOR001W, strain rrp6, stronger effect = lower value 0.952 | S. cerevisiae deletion strains, locus YOR061W, strain CKA2, stronger effect = lower value 0.99 | S. cerevisiae deletion strains, locus YOR069W, strain VPS5, stronger effect = lower value 0.974 | S. cerevisiae deletion strains, locus YOR070C, strain gyp1, stronger effect = lower value 0.991 | S. cerevisiae deletion strains, locus YOR080W, strain dia2, stronger effect = lower value 0.959 | S. cerevisiae deletion strains, locus YOR083W, strain WHI5, stronger effect = lower value 0.976 | S. cerevisiae deletion strains, locus YOR106W, strain vam3, stronger effect = lower value 0.941 | S. cerevisiae deletion strains, locus YOR136W, strain idh2, stronger effect = lower value 0.993 | S. cerevisiae deletion strains, locus YOR144C, strain elg1, stronger effect = lower value 0.991 | S. cerevisiae deletion strains, locus YOR184W, strain ser1, stronger effect = lower value 0.949 | S. cerevisiae deletion strains, locus YOR231W, strain MKK1, stronger effect = lower value 0.984 | S. cerevisiae deletion strains, locus YOR265W, strain rbl2, stronger effect = lower value 0.976 | S. cerevisiae deletion strains, locus YOR270C, strain vph1, stronger effect = lower value 0.912 | S. cerevisiae deletion strains, locus YOR290C, strain snf2, stronger effect = lower value 0.996 | S. cerevisiae deletion strains, locus YOR316C, strain cot1, stronger effect = lower value 0.981 | S. cerevisiae deletion strains, locus YPL051W, strain arl3, stronger effect = lower value 0.979 | S. cerevisiae deletion strains, locus YPL055C, strain LGE1, stronger effect = lower value 1.02 | S. cerevisiae deletion strains, locus YPL078C, strain atp4, stronger effect = lower value 0.937 | S. cerevisiae deletion strains, locus YPL106C, strain sse1, stronger effect = lower value 0.988 | S. cerevisiae deletion strains, locus YPL240C, strain hsp82, stronger effect = lower value 0.97 | S. cerevisiae deletion strains, locus YPL241C, strain CIN2, stronger effect = lower value 0.99 | S. cerevisiae deletion strains, locus YPL256C, strain CLN2, stronger effect = lower value 0.996 | S. cerevisiae deletion strains, locus YPR119W, strain clb2, stronger effect = lower value 0.99 | S. cerevisiae deletion strains, locus YPR141C, strain kar3, stronger effect = lower value 0.977 | S. cerevisiae deletion strains, locus YPR163C, strain tif3, stronger effect = lower value 0.985 | S. cerevisiae deletion strains, locus YPR167C, strain met16, stronger effect = lower value 0.981 | S. cerevisiae deletion strains, strain wtn01, stronger effect = lower value 0.98 | S. cerevisiae strains, strain wild type, stronger effect = lower value 0.986
